Gal4-VP16 FLuc: counter-screen for ROR gamma inhibitors: Gal4-VP16 reporter; Drosophila S2 Gal4-VP16 UAS-luciferase, luminescence, 20 h; Potency, µM (series often up to 53.6 µM), without a hit: at the highest dose activity, negative = inhibition, most hits filed as inhibitors; 310,000 tested, 3.5% active;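 also: Gal4-VP16 expression switched on by copper sulfate through the metallothionein promoter; % is scaled to controls: 0 for no effect and ±100 for the full control effect; nearly all actives have a fitted effect of over 50% in size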
RORgamma inh: blocks mouse ROR gamma transcriptional activity; Drosophila S2 Gal4-RORgamma UAS-luciferase reporter, 20 h; Potency, µM (series often up to 53.6 µM), without a hit: at the top dose activity change, negative = inhibition, usual class: inhibitors; 310,000 tested, 5.4% active; also: % is scaled to controls: 0 for no effect and ±100 for the full control effect; nearly all actives have a fitted effect of over 60% in size
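Luminescence from a UAS-regulated Photinus luciferase reporter in stably transfected Drosophila Schneider cells is measured; decreased signal marks ROR gamma inhibition. Fusion expression is induced by 700 uM copper sulfate for 20 hr.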
ClpP mod: qHTS Assay for Activators of ClpP; ATP-dependent Clp protease proteolytic subunit (Bacillus subtilis (strain 168)), P80244; purified B. subtilis ClpP, FRET peptide cleavage, 20 min; Potency, µM (series often up to 57.5 µM), for the others: at the highest dose activity change, negative = active; 340,000 tested, 1.9% active; AID 651965, 2013; active = well fitted falling curve with a large enough effect; inconclusive = small, poorly fitted or top-dose-only effect; inactive = no such curve, though single readings can be large or run the other way; also: the source files actives as falling curves though it sought activators and does not explain the sign; nearly all actives have a fitted effect of over 65% in size
Target sequence (P80244 whole entry, looked up): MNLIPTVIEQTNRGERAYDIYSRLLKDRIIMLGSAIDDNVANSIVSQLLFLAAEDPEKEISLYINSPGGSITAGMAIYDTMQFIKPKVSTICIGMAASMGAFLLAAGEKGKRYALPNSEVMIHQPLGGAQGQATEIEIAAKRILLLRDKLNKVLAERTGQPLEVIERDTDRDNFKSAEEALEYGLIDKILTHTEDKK
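ClpP 10 microg/mL final, pH 8 Tris/KCl buffer with BSA, glycerol, Tween-20; compound pinned in; FRET-FV substrate; RT 20 min; Ex320/Em430; ΔFRET vs ADEP 5.8 microM, DMSO, no enzyme.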
PINK1 modulator: PINK1 expression modulation | PINK1 immunofluorescence, high-content cytometry, 24 h | Potency, µM (series often up to 76.6 µM), for the others: top-dose activation (PINK1 increase), actives largely listed as activators | 410,000 tested, 0.2% active | AID 624263; active = well fitted activation curve with a large enough effect; inconclusive = small, poorly fitted or top-dose-only effect; cell line not stated here; also: % of control where 0% means no effect; nearly all actives have a fitted effect of over 65% in size
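Readout is PINK1 immunofluorescence, quantified alongside mitochondrial, cell and nuclear markers by laser-scanning microplate cytometry. Cells from a stable line were exposed to compound titrations (5 concentrations) for 24 hours, with CCCP controls.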
Sfp inh: Sfp phosphopantetheinyl transferase inhibition; Biochemical Sfp PPTase activity, qHTS; Q9F4F7; 310,000 tested, 3.5% active; Potency, µM, without a hit: largest response in the series, negative = inhibition, most hits filed as inhibitors;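 also: the enzyme is Sfp with the accession as filed and its product quenches rhodamine fluorescence; 0% = enzyme reaction without inhibitor and -100% = no enzyme wells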
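Step 1, compound plus 15 nM Sfp-PPTase, 15 min, room temperature. Step 2, add rhodamine-CoA (5 uM) and BHQ-2-YbbR (12.5 uM). Step 3, read 525/598 nm fluorescence at 0 and 30 min.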
Epigenetic reg: epigenetic control regulation, reporter derepression | murine LDR cells, GFP reporter derepression, 30 h | Potency, µM (titrated, usually from 53.9 µM), inactives show at the top dose GFP activation, actives largely listed as activators | AID 1865 | 280,000 tested, 0.2% active; also: % of control where 0% means no effect; nearly all actives have a fitted effect of over 60% in size
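Readout is the number of GFP-expressing murine LDR cells, counted by cytometry following washing. Cells were treated with compound for 30 h at 37 C; the stably integrated CMV-GFP locus is normally silent.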
* hit, by the source's call; u = inconclusive; x = no result shown; [ ] = dose if it differs, or a comment. This is a sample that favours compounds with a hit; in the whole collection about 8.1% have one here. Unless noted, calls follow the shape of the dose curve; as a rule, active = well fitted curve in the direction sought with a large enough effect; inconclusive = small, poorly fitted or top-dose-only effect, or another doubt; inactive = no such curve, though single readings can be large; an effect the other way counts as inactive or inconclusive. Potency is read from the fitted curve at half-maximal effect.

SMILES	Gal4-VP16 FLuc	RORgamma inh	ClpP mod	PINK1 modulator	Sfp inh	Epigenetic reg
Cc1cc2ccccc2n1CCNC(=O)c1ccc(Br)cc1	x	x	2%	0%	x	-3%
Cc1ccc(Cn2c(C(C)Nc3nc(-c4ccc(C)cc4)cs3)nc3cc(Cl)c(Cl)cc32)cc1 (stereo not drawn)	-19%	11µM*	-1%	14%	-14%	x
CC(NC(=S)Nc1ccc(OC(F)F)cc1OC(F)F)C(C)(C)C (stereo not drawn)	16µM*	7.9µM*	-1%	u	-11%	-1%
O=C(Nc1nnc(CSCc2ccc(F)cc2)s1)c1cccc([N+](=O)[O-])c1	20µM*	11µM*	-2%	u	7%	0%
COc1ccc(NC(=O)n2ncc3c(C)cccc32)cc1OC	u	1.1µM*	-3%	0%	-12%	x
COC(=O)CCCC1=CC2=CC(=O)C(C)(OC(=O)C3CCCC3)C(=O)C2=CO1 (stereo not drawn)	1%	2%	1%	3%	2%	0%
O=C(N/N=C/c1cccc([N+](=O)[O-])c1)c1cccc2cc[nH]c12	2%	-1%	x	0%	22%	0%
O=[N+]([O-])c1ccc(C2CN=C(Nc3ccccc3)S2)cc1 (stereo not drawn)	17%	-15%	0%	-1%	-3%	-4%
CCC(C)(C)c1nnc(NC(=O)c2cccc([N+](=O)[O-])c2)s1	u	13µM*	1%	2%	-2%	-4%
Cc1ccc(C(=O)ONc2ccc(N=NC(=O)c3ccccc3O)cc2)cc1	18µM*	17%	-2%	1%	u	-1%
COc1ccc(-c2nc3cnc(Nc4ccccc4)nc3n(CCC#N)c2=O)cc1	1%	-11%	x	11µM*	13%	x
COc1cc(NC(=O)c2cc(S(=O)(=O)N3CCC(C)CC3)cn2C)cc(OC)c1OC	x	x	52%	3%	x	3%
O=C1OC2(c3ccccc31)c1cc(I)c(O)c(I)c1Oc1c2cc(I)c(O)c1I	-22%	-30%	x	x	14µM*	x
Cc1ccccc1C(=O)NC(=S)Nc1ccccc1C(=O)O	24%	21%	x	-1%	u	-1%
Cc1ccc(C2CC(=O)N3CN(Cc4ccco4)CSC3=C2C#N)cc1 (stereo not drawn)	u	-43%	-1%	-2%	2.2µM*	-1%
Cc1ccc(SCC(=O)NCC(C)C)cc1	-4%	5%	2%	-1%	4%	0%
Cn1cc(S(=O)(=O)N2CCCCCC2)cc1C(=O)Nc1ccccc1F	x	x	0%	1%	x	-2%
Cc1ccc(C)c(NC(=S)Nc2ncccc2C)c1	u	3.5µM*	x	1%	u	-1%
O=C(Nc1ccc(F)cc1F)Nc1csc2ccccc12	u	3%	11µM*	u	7%	0%
COc1cccc(-n2ccnc2SCC(=O)N2CCCc3ccccc32)c1	2%	-13%	0%	-1%	-4%	-1%
c1nc2sc3c(c2c2nnnn12)CCCC3	-5%	9%	16µM*	-2%[38.3 µM]	-23%	1%
CC1CCCC(C)N1/N=C/c1ccc(Cl)cc1 (stereo not drawn)	-3%	4%	1%	3%	-8%	-1%
COc1ccccc1/C=C/C=N/NC(=O)Cc1cccs1	u	10µM*	-2%	-1%	-26%	-1%
COC(=O)CSc1nc(N2CCOCC2)c2c(c1C#N)CCCC2	1%	11%	-6%	3%	16%	-1%
CCn1c(=N)n(CC(=O)c2ccc(Cl)c(Cl)c2)c2ccccc21	4%	-45%	x	-1%	u	x
C=CCn1c(C)cc(C(=O)CSc2nnc(C3CC3)n2C2CC2)c1C	x	x	-1%	-1%	x	x
